Screening data (PubChem BioAssay)
A selection: hits, their analogues and other compounds. The true share with any hit is near 4.1%.
PglD DTNB = C. jejuni PglD acetyltransferase inhibitors, primary screen, biochemical, DTNB colorimetric, single point | purified PglD enzyme, DTNB colorimetric CoA detection | inhibition, % at 12.5 µM | actives 0.098% (n = 360,000) | AID 602405, 2012; in the data active means inhibition above about 16%, passing the limit was not always enough
NSD2 HMT inh = NSD2 histone methyltransferase inhibitors, primary screen, biochemical, AlphaScreen, single concentration, set 2; NSD2 peptide methylation, 120 min; actives 0.54% (n = 310,000); inhibition, % at 12.5 µM; AID 743445, 2014; in the data active means inhibition above about 50%
Env fusion inh = inhibitors of HIV-1 Env-driven cell-cell fusion, primary screen, HeLa-JRFL effector, CEM21 target cells, luciferase | inhibition, % at 12.3 µM | actives 1.1% (n = 360,000) | AID 651610, 2012;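 active means mean replicate inhibition score of at least 50 and every replicate individually at or above 50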;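 further: 0% = plate neutral controls and 100% = maraviroc near 300 nM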
CASP6 VEID inh = human caspase-6 inhibitors, primary screen, biochemical, VEID-R110 fluorescence, single point, set 2. P55212. purified caspase-6, Z-VEID-R110 cleavage fluorescence. inhibition, % at 12.5 µM. actives 0.53% (n = 350,000);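 active means mean inhibition across replicates at least about 35%, with every replicate also reaching that limit, limit read from the data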;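 further: 0% = median of neutral control wells and 100% = no fluorescence left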
Target sequence (P55212 24-179 limits assumed): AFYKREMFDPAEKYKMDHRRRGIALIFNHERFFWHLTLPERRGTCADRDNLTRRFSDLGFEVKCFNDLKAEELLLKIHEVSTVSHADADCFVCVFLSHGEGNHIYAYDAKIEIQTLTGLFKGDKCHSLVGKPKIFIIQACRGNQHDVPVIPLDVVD
Target sequence (P55212 194-293 limits assumed): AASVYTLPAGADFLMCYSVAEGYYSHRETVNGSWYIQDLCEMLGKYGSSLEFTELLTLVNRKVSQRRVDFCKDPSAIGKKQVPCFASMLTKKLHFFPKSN
ALR H2O2 inh = inhibitors of human ALR sulfhydryl oxidase, primary screen, biochemical, H2O2 detection, HRP-luminol luminescence, single point; AID 485317, 2010; FAD-linked sulfhydryl oxidase ALR (Homo sapiens), P55789; actives 3.8% (n = 290,000); purified ALR, DTT oxidation; inhibition, % (no concentration beside the values);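 active means mean replicate inhibition above about 79%, with every replicate also reaching it, limit read from the data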
Target sequence (P55789 whole entry, looked up): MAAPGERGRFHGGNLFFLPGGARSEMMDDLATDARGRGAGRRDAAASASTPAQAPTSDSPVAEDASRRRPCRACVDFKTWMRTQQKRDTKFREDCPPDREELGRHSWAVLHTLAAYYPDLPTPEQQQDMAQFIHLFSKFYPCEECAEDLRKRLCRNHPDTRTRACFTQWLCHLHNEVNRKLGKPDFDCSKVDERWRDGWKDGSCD
CFTR F508del cor = F508del CFTR correction, initial screen, CFBE line, single point. CFBE cells, YFP halide quenching; stimulated with forskolin plus potentiator P3; % fluorescence drop versus neutral controls. actives 0.36% (n = 350,000). activity (quench increase), % at 7.58 µM;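 active means mean added fluorescence quench of at least 8% versus neutral control, with both replicates also reaching 8%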;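 further: cells transiently co-express mutant CFTR-F508del with the halide-sensitive YFP; corrector assay measuring rescue of mutant channel to the surface after 24 h compound exposure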
Active calls of the source: *; · = no result given; [ ] = remark or other dose.

SMILES	PglD DTNB	NSD2 HMT inh	Env fusion inh	CASP6 VEID inh	ALR H2O2 inh	CFTR F508del cor
Cc1ccc(/C=C2\SC(=S)N(CCC(=O)NNC(=O)c3ccccc3O)C2=O)cc1	-2	0	0	4	4	1
CCC(=O)N[C@@H]1C=C[C@H](CC(=O)NCc2cc(F)cc(F)c2)O[C@@H]1CO	1	·	8[16.7 µM]	2	·	1
CCc1cc(-c2n[nH]c(=S)n2-c2cccc(C)c2)cs1	·	5	-183	·	85*	·
Cc1ccc(NC(=O)CSC2=NN3CCCC(=O)N=C3S2)c(C)c1	0	·	-2	-2	·	9.7*
Cc1ccc(S(=O)(=O)N2C[C@H](O)COC[C@H]3O[C@@H](CC(=O)N[C@@H]4CCN(Cc5ccccc5)C4)CC[C@@H]32)cc1	3	·	·	-3	·	0
CCSc1nnc(-c2cc(Br)ccc2N=Cc2c(C)[nH]n(-c3ccccc3)c2=O)c(=O)[nH]1	·	5	9	-2	11	-2
O=C(O)CCc1ccc(-c2cccs2)n1NC(=O)c1ccccc1Br	6	3	-25	·	99*	·
CCCn1nc(NS(=O)(=O)c2cccc3nonc23)c2cc3cccc(C)c3nc21	2	28	-5	7	97*	-1
CC(C)NC(=O)NCC[C@@H]1CC[C@@H](NS(=O)(=O)c2ccccc2)[C@@H](CO)O1	·	·	·	-2	·	0
COC(=O)C[C@@H]1CC[C@@H]2[C@@H](COc3ccc(NC(=O)c4cscn4)cc3C(=O)N2C)O1	-2	·	·	-1	·	-2
Cc1ccc(CN2C(=O)S/C(=C\c3ccccc3OCC(=O)O)C2=O)cc1	·	4	-15	1	97*	2
C[C@@H]1CN([C@H](C)CO)C(=O)c2cc(-c3ccccc3)cnc2O[C@H]1CN(C)C(=O)C1CCCCC1	-2	·	3[16.7 µM]	-1	·	-1
CCNC(=S)NNc1nc(N2CCOCC2)nc(N2CCOCC2)n1	·	-2	-26	·	-10	-1
Cc1cc(Cl)ccc1OCc1nc(-c2ccc(O)cc2)n[nH]1	-3	2	-61	·	98*	·
O=C(CCCCCN1C(=O)C2C3C=CC(C3)C2C1=O)Nc1ccc(Cl)cc1 (stereo unspecified)	·	-4	·	·	·	·
COc1ccc2c3c([nH]c2c1)[C@@H](CO)N(C(=O)c1ccncc1)CC31CCN(Cc2cccnc2)CC1	·	·	-15[16.7 µM]	2	·	-2
Cc1ccc(Nc2nnns2)cc1C	·	1	-352	·	87*	·
CCNC(=O)C[C@H]1CC[C@H]2[C@H](COc3ccc(NC(=O)Nc4cccc(C)c4)cc3C(=O)N2C)O1	1	·	11[16.7 µM]	9	·	1
CC(=O)n1cc([C@@H]2C=C(C(N)=O)O[C@H](OCCCCO)C2)c2ccccc21	7	·	-6[16.7 µM]	0	·	-1
CCCC#Cc1ccc(CC[C@H]2O[C@H]3CC[C@@H](CO)O[C@H]3C[C@H]2NS(=O)(=O)c2ccccc2)cc1	·	·	·	2	·	-1
COc1ccc(Cn2nnc3c(=O)[nH]c(C(=O)NCCc4ccc(F)cc4)nc32)cc1OC	5	·	30	4	94*	1
COCC(=O)N(C)C[C@H]1Oc2ncc(C#Cc3ccccc3)cc2C(=O)N([C@H](C)CO)C[C@H]1C	2	·	10[16.7 µM]	2	·	-3
O=C(CSc1nnc(SCc2cccc3ccccc23)s1)Nc1ccc(C(=O)O)cc1	·	5	-4	22	98*	-2
O=C(NCC1CC1)[C@H]1N[C@H]2c3ccc(C4=CCCCC4)c(=O)n3C[C@H]2[C@@H]1CO	3	·	21[16.7 µM]	-1	·	·
Cc1csc2ncnc(N3CCN(S(=O)(=O)c4cccc(C(F)(F)F)c4)CC3)c12	0	0	57*	-1	-7	4
SMILES	PglD DTNB	NSD2 HMT inh	Env fusion inh	CASP6 VEID inh	ALR H2O2 inh	CFTR F508del cor
CCSc1nnc(-c2ccccc2N=Cc2c(C)[nH]n(-c3ccccc3)c2=O)c(=O)[nH]1	·	0	-3	-1	95*	·
Cc1ccc(N2CC(=O)N(NC(=O)CN3CCN(c4ccccc4)CC3)CC2=O)cc1	·	-1	12	2	85*	-3
O=C(CSc1nncs1)Nc1ccc(N2CCCCC2)cc1	0	-3	·	1	98*	2
COc1ccc2c3c([nH]c2c1)[C@@H](CO)N(C(=O)NC(C)C)CC31CN(Cc2ccccc2)C1	·	·	·	5	·	3
CC1(C)COC(/C=C/c2cccc([N+](=O)[O-])c2)=N1	·	-4	-38	46*	-1	-6
O=C(C[C@@H]1C=C[C@H](NS(=O)(=O)c2ccc(F)cc2)[C@H](CO)O1)N1CCC(Cc2ccccc2)CC1	7	·	-3[16.7 µM]	-4	·	-2
Cc1cc2[nH]c3c(c[n+](C)c4ccccc34)c2cc1C	·	15	-209	-44	-15	24*
C[C@H]1CN([C@@H](C)CO)C(=O)c2cccc(NC(=O)c3ccc(-c4nccs4)cc3)c2O[C@H]1CN(C)S(=O)(=O)c1ccc(Cl)cc1	1	·	-2[16.7 µM]	-3	·	0
COc1cccc(NC(=O)N(C)C[C@@H]2OCc3cn(nn3)CCCC(=O)N([C@H](C)CO)C[C@@H]2C)c1	·	·	·	·	·	-3
C[C@H](CO)N1C[C@H](C)[C@H](CN(C)C(=O)c2ccccc2)OCc2ccccc2-c2c(n(C)c3ccccc23)C1=O	2	·	58*	5	·	2
C[C@@H]1CN([C@H](C)CO)C(=O)c2cc(NC(=O)Nc3ccc(C(F)(F)F)cc3)ccc2O[C@H]1CN(C)C(=O)Nc1cccc2ccccc12	2	·	13[16.7 µM]	·	·	0
CCCc1nc2ccccc2c(C(=O)OCC(=O)NCc2ccc3c(c2)OCO3)c1CC	·	-1	-22	5	-1	9.0*
CCCCNC(=O)CS(=O)Cc1nc(-c2cccc(Cl)c2)oc1C (stereo unspecified)	0	·	28	1	100*	-3
O=C(C1CCCCC1)N1C[C@H]2[C@@H](c3ccccc31)[C@H](CO)N2CC1CCOCC1	-1	·	·	2	·	2
C[C@@H]1CN([C@H](C)CO)C(=O)c2cccc(NS(C)(=O)=O)c2O[C@H]1CN(C)C(=O)Nc1cccc2ccccc12	5	·	6[16.7 µM]	-2	·	-2
COc1cccc(S(=O)(=O)N[C@@H]2CC[C@@H](CCn3cc(-c4ccccn4)nn3)O[C@H]2CO)c1	3	·	-24[16.7 µM]	-1	·	1
CCOc1ccc(C(=O)N[C@H](C(=O)Nc2cccc(S(=O)(=O)N3CCCCC3)c2)C(C)C)cc1	1	2	-38	0	-5	15*
C[C@H]1CCCCO[C@@H](CN(C)S(=O)(=O)c2ccccc2)[C@@H](C)CN([C@@H](C)CO)C(=O)c2cc(NS(=O)(=O)c3cn(C)cn3)ccc2O1	0	·	4[16.7 µM]	2	·	-1
CCOC(=O)c1ccc(NC(=O)CSc2nc3c(c(=O)n2C)SC(C)C3)cc1 (stereo unspecified)	3	·	27	2	100*	-2
FC(F)(F)c1ccc(-c2nc(=S)[nH][nH]2)cc1	0	1	-9	1	99*	2
